Activity calls are given as the source filed them.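 How the source made its calls, unless noted: active means fluorescence slope higher than the sample average by over 3 SD (cut at about -0.22 in these data, passing the limit was not always enough); inactive means the rest.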
Experiments:
[1] = inhibitors of TNFa-induced NFkB p65 translocation, primary screen, imaging, HUVEC, MLSMR starter and 10KST1 sets (AID 438;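 active means inhibition above 20% together with a positive visual image hit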;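 further: compound added about 3h40 before a 20 min TNFalpha stimulation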;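 on inhibition: signal is the nuclear over cytoplasmic p65 intensity ratio per well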); conditions: HUVEC TNFa-induced p65 nuclear translocation; cell count: measured here: nuclei count (cytotoxicity indicator), at 2.08 µM; inhibition: at 2 µM, stronger effect = higher value, 0% TNFa-plus-vehicle, 100% no-TNFa wells
[2] = inhibitors of mutant huntingtin aggregation, primary screen, imaging, exon1htt(103Q)mCFP cells, high-content imaging (AID 483;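 active means visual image review flags a hit and inhibition of aggregation exceeds 20%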;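 further: compound exposure lasted 3 days before fixation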;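 on nuclei count: percent of the per-plate median nuclei count of sample wells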); conditions: exon1htt(103Q)mCFP cell line, aggregate imaging, at 2 µM; inhibition of aggregation: stronger effect = higher value; nuclei count: measured here: cell count, toxicity
[3] = inhibitors of E-selectin induction by TNFa, primary screen, imaging, HUVEC, immunofluorescence, MLSMR starter and 10KST1 sets (AID 487;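 active means visually confirmed hit in the image check and inhibition above 20%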;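 on inhibition: signal is fraction of cell area covered by stained E-selectin grains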;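 on nuclei count: 100% = median nuclei count of all wells on the same plate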); conditions: HUVEC TNFalpha-induced E-selectin immunofluorescence imaging, at 2 µM; inhibition: stronger effect = higher value; nuclei count: measured here: cell number, toxicity
[4] = target: Voltage-gated potassium channel subunit beta-2 (Rattus norvegicus) (UniProt P62483); assay: KvBeta enzyme negative modulators, primary screen, biochemical, NADPH fluorescence (AID 622); conditions: recombinant KvBeta, 4-cyanobenzaldehyde reduction, at 10 µM, stronger effect = higher value;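 further: slope of raw intensity against log time taken from 70 to 1610 s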
Voltage-gated potassium channel subunit beta-2 (Rattus norvegicus), sequence (P62483 whole entry, looked up): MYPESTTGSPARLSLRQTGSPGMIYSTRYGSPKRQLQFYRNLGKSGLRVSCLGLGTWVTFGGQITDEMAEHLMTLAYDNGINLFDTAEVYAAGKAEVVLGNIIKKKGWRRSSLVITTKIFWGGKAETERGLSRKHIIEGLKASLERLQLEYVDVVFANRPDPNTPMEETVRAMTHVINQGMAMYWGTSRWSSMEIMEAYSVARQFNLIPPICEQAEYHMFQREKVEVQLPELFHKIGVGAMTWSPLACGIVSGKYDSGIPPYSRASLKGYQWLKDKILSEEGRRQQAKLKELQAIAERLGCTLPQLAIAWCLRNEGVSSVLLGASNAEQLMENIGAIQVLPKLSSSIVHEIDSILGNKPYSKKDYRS

[5] = target: Voltage-gated potassium channel subunit beta-2 (Rattus norvegicus) (UniProt P62483); assay: KvBeta positive modulators, primary screen, biochemical, NADPH fluorescence (AID 623;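 active means NADPH fluorescence slope more negative than the mean of all samples by about 3 SD, 99.7% confidence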;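 further: fluorescence intensity change per second fitted from 20 to 320 s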); conditions: Recombinant KvBeta, NADPH fluorescence decrease slope, 10 min; at 10 µM; stronger effect = lower value
[6] = target: Alpha-2C adrenergic receptor (Homo sapiens) (UniProt P18825); assay: modulators of alpha2C/GIRK thallium flux, primary screen, cell-based, HEK293 alpha2C/GIRK1/2 (AID 624;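 active means fluorescence slope after compound addition differing from the mean of all screened samples at 99.7% confidence, in either direction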;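 further: slope of fluorescence ratio to pre-addition baseline per second over 15 to 24 s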); conditions: thallium flux BTC fluorescence, at 10 µM, actives lie on both sides
Alpha-2C adrenergic receptor (Homo sapiens), sequence (P18825 whole entry, looked up): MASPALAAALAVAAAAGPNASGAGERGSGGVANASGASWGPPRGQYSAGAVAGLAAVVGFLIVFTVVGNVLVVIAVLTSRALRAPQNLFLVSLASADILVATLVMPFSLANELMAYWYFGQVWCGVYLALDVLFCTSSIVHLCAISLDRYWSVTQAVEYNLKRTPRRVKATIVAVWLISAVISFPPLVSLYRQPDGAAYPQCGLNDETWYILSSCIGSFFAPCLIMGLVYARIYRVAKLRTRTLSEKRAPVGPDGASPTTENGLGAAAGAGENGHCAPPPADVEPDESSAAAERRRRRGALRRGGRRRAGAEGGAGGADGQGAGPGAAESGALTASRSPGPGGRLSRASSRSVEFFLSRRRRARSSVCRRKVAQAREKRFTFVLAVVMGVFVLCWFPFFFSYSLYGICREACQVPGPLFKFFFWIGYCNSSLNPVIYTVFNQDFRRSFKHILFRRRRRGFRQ

[7] = inhibitors of Sendai virus-induced IRF3 signaling, primary screen, TLR/RLR signaling modifier project, cell-based, Sendai virus stimulus, luciferase, 10K MLSCN set (AID 602276;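 active means inhibition at or above 50% at 10 µM; inactive means inhibition below 50%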;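 further: firefly luciferase from ISG56 promoter only with Renilla not read in this screen; 0% = Sendai virus plus DMSO and 100% = medium plus DMSO without virus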); conditions: HEK293 RL24 IRF3 luciferase reporter, at 10 µM, stronger effect = higher value
[8] = inhibitors of poly I:C-induced TLR3 signaling, primary screen, cell-based, poly I:C stimulus, luciferase, 10K MLSCN set (AID 602277;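 active means inhibition of the reporter signal at or above 50%; inactive means inhibition below 50%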); conditions: HEK293-TLR3 RL24 IRF3 luciferase reporter, at 10 µM, stronger effect = higher value

Structure (SMILES) | cell count [1] | inhibition [1] | inhibition of aggregation [2] | nuclei count [2] [%] | inhibition [3] | nuclei count [3] [%] | fluorescence slope [4] | NADPH fluorescence slope [5] | slope [6] | inhibition [7] | inhibition [8]
Cc1cc(C(=O)CN2C(=O)c3ccccc3C2=O)c(C)n1Cc1cccs1 | 522 | -14.8% (inactive) | -1% (inactive) | 112 | -3.3% (inactive) | 161 | -0.517 (inactive) | -0.000116 (inactive) | 0.00475 (inactive) | 14.6% (inactive) | 52.1% (active)
CCC(C(=O)OCC(=O)Nc1c(C)n(C)n(-c2ccccc2)c1=O)c1ccccc1 (centres undefined) | 640 | 6.8% (inactive) | 5.9% (inactive) | 89.5 | -53% (inactive) | 122 | -0.539 (inactive) | 5.3e-06 (inactive) | 0.00674 (inactive) | 7.71% (inactive) | 15.4% (inactive)
COC(=O)c1cc2oc(C)cc2n1CC(=O)Nc1ccc(C)c(C)c1 | 386 | 9.1% (inactive) | 6.1% (inactive) | 103 | -84.5% (inactive) | 115 | -0.337 (inactive) | -1.2e-05 (inactive) | 0.00552 (inactive) | -0.339% (inactive) | 4.84% (inactive)
Cn1c(COc2ccc(Cl)cc2)nnc1SCC(=O)NC1CCCCC1 | 328 | -1.3% (inactive) | 19.6% (inactive) | 91.8 | -90.6% (inactive) | 107 | -0.545 (inactive) | -1.7e-05 (inactive) | 0.00395 (inactive) | -9.58% (inactive) | -7.85% (inactive)
CCOC(=O)C1=C(C)N=c2s/c(=C\c3cccn3C)c(=O)n2C1c1cccc(OC)c1OC (centres undefined) | 342 | 4.5% (inactive) | 0.2% (inactive) | 98.8 | -38% (inactive) | 102 | -0.419 (inactive) | -8.6e-05 (inactive) | 0.0038 (inactive) | 15.4% (inactive) | 25.1% (inactive)
Cc1cc2nc(-c3ccco3)cc(C(F)(F)F)n2n1 | 903 | 3.5% (inactive) | -18.7% (inactive) | 104 | -56.6% (inactive) | 121 | -0.578 (inactive) | -1.8e-05 (inactive) | 0.00736 (inactive) | 10.1% (inactive) | 18.3% (inactive)
O=C(NCc1ccc2c(c1)OCO2)C1CCC(CNS(=O)(=O)c2ccccc2)CC1 (centres undefined) | 316 | 8.9% (inactive) | -31.1% (inactive) | 111 | -4.9% (inactive) | 116 | -0.489 (inactive) | 1.3e-05 (inactive) | 0.00655 (inactive) | 11.6% (inactive) | 26.6% (inactive)
CCN(CC(=O)Nc1ccc(S(N)(=O)=O)cc1)S(=O)(=O)c1cc(C)ccc1OC | 432 | -0.3% (inactive) | -6.5% (inactive) | 118 | -51.7% (inactive) | 132 | -0.425 (inactive) | -4.7e-05 (inactive) | 0.0034 (inactive) | -18.9% (inactive) | 19.6% (inactive)
Cc1nc2sc(C(c3cccc(F)c3)N3CCCCC3)c(O)n2n1 (centres undefined) | 223 | -2.8% (inactive) | -5.5% (inactive) | 95.8 | -5.7% (inactive) | 120 | -0.538 (inactive) | 7.3e-06 (inactive) | 0.00555 (inactive) | 1.92% (inactive) | 19.2% (inactive)
CCN=C1SC(CC(=O)Nc2ccccc2OCC)C(=O)N1CC (centres undefined) | 613 | -14.1% (inactive) | -12.5% (inactive) | 100 | 0.9% (inactive) | 92.3 | -0.488 (inactive) | -3.2e-05 (inactive) | 0.00493 (inactive) | 12.4% (inactive) | 20.8% (inactive)
CCOC(=O)c1c(N)sn(-c2ccccc2)c1=S | 441 | -9.2% (inactive) | 5.4% (inactive) | 114 | -55.1% (inactive) | 112 | -0.37 (inactive) | -5.3e-05 (inactive) | 0.00599 (inactive) | 15.3% (inactive) | 20% (inactive)
Cc1ccc(S(=O)(=O)Cn2nnnc2C(C(C)C)N2CCN(C(=O)c3ccco3)CC2)cc1 (centres undefined) | 400 | -0.4% (inactive) | 2.5% (inactive) | 100 | 6.9% (inactive) | 101 | -0.405 (inactive) | -4.2e-05 (inactive) | 0.00633 (inactive) | 11.4% (inactive) | 15.4% (inactive)
COc1ccc(S(=O)(=O)n2nc(OC(=O)c3ccc(C)cc3)cc2N)cc1 | 566 | -19.6% (inactive) | -9.1% (inactive) | 106 | -31% (inactive) | 144 | -0.337 (inactive) | -1.2e-06 (inactive) | 0.00323 (inactive) | 14% (inactive) | 19.2% (inactive)
CCn1c(SCC(=O)Nc2cccc(C)c2)nc2c(c1=O)SC(C)C2 (centres undefined) | 576 | -3.4% (inactive) | 40.7% (inactive) | 85.6 | -11.7% (inactive) | 86 | -0.537 (inactive) | -4.6e-05 (inactive) | 0.00615 (inactive) | 12.1% (inactive) | 25.9% (inactive)

From PubChem BioAssay
